test: resazurin metabolic signal in HepG2 cells – cell-based, resazurin fluorescence, 24 h, PK04 Diversity Set, profiling panel (AID 1172); conditions: HepG2 viability, higher = more signal; further: test concentration not given here

Row | Compound | z-score
1 | C=CC[C@@H]1C=C[C@H](ON=CC[C@@H]2C=C[C@H](OC(C)=O)[C@@H](COC(C)=O)O2)[C@@H](CO)O1 | 0.083
2 | C=CC[C@@H]1C=C[C@H](ON=C(C)CCN2CCCc3nc(C)c(C)cc32)[C@@H](CO)O1 | 0.394
3 | CC(=O)OC[C@H]1O[C@H](CC=NO[C@H](C)c2cn([C@@H]3COC[C@H]3O)nn2)C=C[C@@H]1OC(C)=O | -0.648
4 | CC(=O)OC[C@H]1O[C@H](CCON=C(C)CCN2CCCc3nc(C)c(C)cc32)C=C[C@@H]1OC(C)=O | 0.0171
5 | CO[C@H]1COC(=O)[C@H](CCSC)NC(=O)CC=C[C@@H](C)[C@H](OC)COC(=O)[C@@H](OCc2ccccc2)C=C[C@@H]1C | 0.81
6 | CN1CCc2nc(-c3ccccc3)c(-c3ccccc3)cc2C1 | 0.713
7 | CON=C(C)CCN1CCc2nc(-c3ccccc3)c(-c3ccccc3)cc2C1 | 1.86
8 | CCN1C(=O)[C@H]2[C@@H]3C(=CC[C@H]2C1=O)C(=O)[C@H]1O[C@H]1[C@H]3O | -1.22
9 | CC(C)C(=O)N[C@H]1CCCN1C(=O)C=Cc1ccccc1 | -0.274
10 | CCOC(=O)[C@H](CC(C)C)NC(=O)CCC1CC(OC(=O)NCc2ccc3c(c2)OCO3)CC2(CCCC(COC(=O)NCCC(C)C)O2)O1 (some centres not stated) | 0.54
11 | COC(=O)CC=C[C@@H](C)[C@@H](C=NOC[C@@H](O)COCc1ccco1)NS(=O)(=O)c1ccc(C)cc1 | -0.8
12 | CON=C(C)CCN1CCCCc2nc(C)c(C)cc21 | -0.18
13 | CC(=O)OC[C@H]1O[C@H](CCON=C(C)C)C=C[C@@H]1OC(C)=O | -0.97
14 | O=C1CCCC=C1C(O)C1CCCCC1 (configuration not stated) | -0.075
15 | COC(=O)CC=C[C@@H](C)[C@@H](C=NOC[C@@H](C)[C@H](OCc1ccccc1)C(C)C)OC | -1.01
16 | COC(=O)[C@H](C)NC(=O)CC=C[C@@H](C)[C@@H]1C=C[C@H](O)[C@@H](CO)O1 | -0.261

Row | Compound | z-score
17 | C[C@@H](c1ccccc1)N1C(=O)[C@H]2[C@H]3[C@H](O)[C@H](O)CC(=NOCc4ccccc4)[C@@H]3CC[C@H]2C1=O | -0.511
18 | O=C1[C@H]2[C@H]3[C@H](O)[C@H](O)CC(=NOC[C@@H](O)COCc4ccco4)[C@@H]3CC[C@H]2C(=O)N1Cc1ccc2c(c1)OCO2 | 0.351
19 | CCCNC(=O)OC[C@H]1O[C@H](CCON=C2C[C@@H](O)[C@@H](O)[C@@H]3[C@@H]4C(=O)N(CC)C(=O)[C@@H]4CC[C@@H]23)C=C[C@@H]1Oc1ccc(OC)cc1 | -0.57
20 | CC(C)CON=C1C[C@@H](O)[C@@H](O)[C@@H]2[C@@H]3C(=O)N(Cc4ccc5c(c4)OCO5)C(=O)[C@@H]3CC[C@@H]12 | 0.344
21 | COc1ccc(COC(=O)NN=C2C[C@@H](O)[C@@H](O)[C@@H]3[C@@H]4C(=O)N([C@@H](C)c5ccccc5)C(=O)[C@@H]4CC[C@@H]23)cc1 | -0.295
22 | C[C@@H]1CC[C@H]2C(=O)N3[C@@H](CC[C@@H](C)[C@@H]3c3ccc(Br)cc3)C(=O)N2[C@H]1c1ccc(Br)cc1 | -0.346
23 | CCOC(=O)CCN1C(=O)[C@H]2[C@H]3[C@H](O)[C@H](O)CC(=O)[C@@H]3CC[C@H]2C1=O | 1.09
24 | COC(=O)[C@H](CCSC)NC(=O)CC=C[C@@H](C)CO | -0.838
25 | CCOC(=O)[C@H](Cc1ccccc1)NC(=O)CCC1CC(OC(=O)NCc2cccc3ccccc23)CC2(CCCC(COC(=O)NCCOc3ccccc3)O2)O1 (some centres not stated) | -0.208
26 | COc1ccc(COC(=O)NN=C2C[C@@H](O)[C@@H](O)[C@@H]3[C@@H]4C(=O)N(c5cccc(Oc6ccccc6)c5)C(=O)[C@@H]4CC[C@H]23)cc1 | 0.609
27 | COc1ccc(OC[C@@H]2CC3[C@@H](c4ccc(Br)cc4)[C@H](C)CC[C@H]3C(=O)O2)cc1 (some centres not stated) | 0.527
28 | COC(=O)[C@H](C)NC(=O)CCC1CC(OC(=O)NCc2cccc3ccccc23)CC2(CCCC(COC(=O)NCCc3ccccc3OC)O2)O1 (some centres not stated) | -0.0725
29 | COc1ccc(OC[C@@H](CO)OC)cc1 | -0.279
30 | COc1ccc(COC(=O)NN=C2C[C@@H](O)[C@@H](O)[C@@H]3[C@@H]4C(=O)N(C[C@@H]5CCCO5)C(=O)[C@@H]4CC[C@@H]23)cc1 | -0.407
31 | CCOC(=O)[C@H](CC(C)C)NC(=O)CCC1CC(OC(=O)NCc2ccc3c(c2)OCO3)CC2(CCCC(COC(=O)NCCOc3ccccc3)O2)O1 (some centres not stated) | -0.167
32 | C=CC[C@@H]1C=C[C@H](ON=C(C)CCN2CCCCc3nc(C)c(C)cc32)[C@@H](CO)O1 | 0.162

Reference: PubChem BioAssay
